Assay [1] is described as follows: qHTS assay for small molecules that induce genotoxicity in human embryonic kidney cells expressing luciferase-tagged ATAD5 (AID 651632). Also: nearly all actives have a fitted effect of over 15% in size. In short, it runs like this:
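Cells were seeded at 2,000 per well, dosed with compound, and incubated 16 hr at 37C in 5% CO2. Luciferase activity was then quantified after a 30 min room-temperature incubation with Amplite.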

The nature of assay [2]: qHTS assay for small molecules that induce genotoxicity in human embryonic kidney cells expressing luciferase-tagged ATAD5 - cell viability (AID 651634; calls by dose curve; also: nearly all actives have a fitted effect of over 25% in size; also: potency is read from the fitted curve at half-maximal effect). In short, it runs like this: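 Cells (HEK293T, luciferase-tagged ATAD5) are seeded at 2,000 per well, dosed with compound or DMSO vehicle, and incubated 15.5 hr at 37C and 5% CO2. CellTiter-Fluor is added for 30 min before fluorescence is measured.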
For orientation: In qHTS, concentration-response curves come from the screen itself.

The nature of assay [3]: qHTS assay for small molecule disruptors of the mitochondrial membrane potential - cell viability (AID 720634; calls by dose curve; also: nearly all actives have a fitted effect of over 20% in size; also: potency is read from the fitted curve at half-maximal effect). In short, it runs like this: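 Cytotoxicity was measured by ATP quantitation in HepG2 wells that had first been treated with compound for 1 hr and stained with m-MPI dye; CellTiter-Glo incubation was 30 min at room temperature.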
Assay [4] in a line: qHTS assay to test for compound auto fluorescence at 590 nm (red) in HepG2 cells (AID 720674). Summed up: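 Rose Bengal sodium served as the red fluorophore standard. HepG2 monolayers (overnight attachment, MEM with 10% FBS) were exposed to test compounds for 1 hr at 37 C and read at Ex 540/Em 590 nm.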
Assay [5] can be described thus: qHTS assay to test for compound auto fluorescence at 535 nm (green) in HepG2 cells (AID 720675).
A short description of assay [6]: qHTS assay to test for compound auto fluorescence at 460 nm (blue) in HEK293 cells (AID 720678). In short, it runs like this: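 Triamterene serves as the blue fluorophore standard. Compound signal at 405/460 nm is read in HEK293 wells (2,000 cells, 10% dialyzed FBS) after overnight treatment at 37C.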
A short description of assay [7]: qHTS assay to test for compound auto fluorescence at 590 nm (red) in HEK293 cells (AID 720679). Summed up: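 We plated HEK293 cells in 10% dialyzed FBS medium, let them adhere for 4-5 hr, then added 23 nL compound. Overnight at 37C and 5% CO2 preceded fluorescence measurement at 540/590nm.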
Assay [8] can be described thus: qHTS assay to test for compound auto fluorescence at 535 nm (green) in HEK293 cells (AID 720680).
Assay [9] in a line: qHTS assay to test for compound auto fluorescence at 460 nm (blue) in HEK293 cell free culture (AID 720681). Summed up: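 Test compounds were pinned into cell-free culture medium (DMEM with 10% FBS) and fluorescence was read directly at Ex/Em 405/460 nm. Signals were expressed as fluorescence equivalents of triamterene, with DMSO vehicle as control.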
The nature of assay [10]: qHTS assay to test for compound auto fluorescence at 535 nm (green) in HEK293 cell free culture (AID 720682). Summed up:
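Cell-free medium (DMEM, 10% FBS) receives compound or DMSO by pintool. Plate read directly at Ex 485/Em 535 nm. Signal converted to fluorescein equivalency.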

Assay [11] can be described thus: qHTS assay to test for compound auto fluorescence at 590 nm (red) in HEK293 cell free culture (AID 720683). Summed up: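 Tox21 10K library compounds were pinned into cell-free DMEM with 10% FBS and fluorescence was read at excitation 540 nm. Activity is expressed as Rose Bengal sodium equivalency.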
Assay [12] in a line: qHTS assay to test for compound auto fluorescence at 535 nm (green) in HepG2 cell free culture (AID 720686).
Assay [13] is described as follows: qHTS assay to test for compound auto fluorescence at 460 nm (blue) in HepG2 cells (AID 720687). Summed up:
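Cells (2,000/well in MEM with 10% FBS) attached overnight at 37 C, then were exposed to compound or DMSO for 1 hr at 37 C, 5% CO2. Fluorescence read at Ex/Em 405/460 nm, expressed as triamterene-equivalent signal.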

Assay [14] concerns the target Glucocorticoid receptor (Homo sapiens) (UniProt P04150). Briefly: qHTS assay to identify small molecule agonists of the glucocorticoid receptor (GR) signaling pathway (AID 720691; active = well fitted activation curve with a large enough effect in the signal ratio in the repeat runs, not every such curve was filed as active; the % refers to the signal ratio). In short, it runs like this:
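Steps: seed GR-bla HeLa cells, incubate 4 h at 37 C/5% CO2; pin-transfer DMSO-dissolved compounds; incubate 18 h at 37 C; add LiveBLAzer B/G FRET substrate; after 2 h at room temperature, measure fluorescence.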

Assay [15] is described as follows: qHTS assay to test for compound auto fluorescence at 590 nm (red) in HepG2 cell free culture (AID 720684). Summed up:
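Ex 540 / Em 590 nm read of compound in cell-free MEM (10% FBS). Rose Bengal sodium reference.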

Assay [16] can be described thus: qHTS assay to test for compound auto fluorescence at 460 nm (blue) in HepG2 cell free culture (AID 720685). In short, it runs like this: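 Cell-free plates of MEM plus 10% FBS received 23 nL compound or DMSO vehicle; blue-channel (405/460 nm) intensity scored against triamterene as reference fluorophore.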
The nature of assay [17]: qHTS assay for small molecule disruptors of the mitochondrial membrane potential (AID 720635). Also: potency is read from the fitted curve at half-maximal effect. Summed up: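 HepG2 cells (2,000/well) attached overnight at 37C, then took compound for 1 hr at 37C, 5% CO2. Mito-MPS dye was added for 30 min; fluorescence was read at 490/535 nm (monomers) and 540/590 nm (aggregates).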
A short description of assay [18]: qHTS assay for small molecule agonists of the p53 signaling pathway - cell viability (AID 651633; calls by dose curve; also: nearly all actives have a fitted effect of over 30% in size; also: potency is read from the fitted curve at half-maximal effect). Summed up:
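p53RE-bla cells, seeded at 4,000 per well and rested 5 h at 37 C/5% CO2, received compounds in DMSO for 16 h at 37 C. CellTiter-Glo was then added, and luminescence was read after 30 min at room temperature to gauge cytotoxicity.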

We go through 15 molecules from PubChem BioAssay (Tox21).

SMILES strings stand for the structures. Several values for one entry are separate records, joined by “and”; a condition that tells them apart may be missing. Identical values can stand only once. A number with no mark means an inactive call. Results filed as inconclusive are left out. Activity calls are given as the source filed them. Unless noted, calls follow the shape of the dose curve; as a rule, active = well fitted curve in the direction sought with a large enough effect in the repeat runs; inconclusive = weak or mixed curves; inactive = no such curve, though single readings can be large; an effect the other way counts as inactive or inconclusive.

Sequence of Glucocorticoid receptor (Homo sapiens) (P04150 whole entry, looked up): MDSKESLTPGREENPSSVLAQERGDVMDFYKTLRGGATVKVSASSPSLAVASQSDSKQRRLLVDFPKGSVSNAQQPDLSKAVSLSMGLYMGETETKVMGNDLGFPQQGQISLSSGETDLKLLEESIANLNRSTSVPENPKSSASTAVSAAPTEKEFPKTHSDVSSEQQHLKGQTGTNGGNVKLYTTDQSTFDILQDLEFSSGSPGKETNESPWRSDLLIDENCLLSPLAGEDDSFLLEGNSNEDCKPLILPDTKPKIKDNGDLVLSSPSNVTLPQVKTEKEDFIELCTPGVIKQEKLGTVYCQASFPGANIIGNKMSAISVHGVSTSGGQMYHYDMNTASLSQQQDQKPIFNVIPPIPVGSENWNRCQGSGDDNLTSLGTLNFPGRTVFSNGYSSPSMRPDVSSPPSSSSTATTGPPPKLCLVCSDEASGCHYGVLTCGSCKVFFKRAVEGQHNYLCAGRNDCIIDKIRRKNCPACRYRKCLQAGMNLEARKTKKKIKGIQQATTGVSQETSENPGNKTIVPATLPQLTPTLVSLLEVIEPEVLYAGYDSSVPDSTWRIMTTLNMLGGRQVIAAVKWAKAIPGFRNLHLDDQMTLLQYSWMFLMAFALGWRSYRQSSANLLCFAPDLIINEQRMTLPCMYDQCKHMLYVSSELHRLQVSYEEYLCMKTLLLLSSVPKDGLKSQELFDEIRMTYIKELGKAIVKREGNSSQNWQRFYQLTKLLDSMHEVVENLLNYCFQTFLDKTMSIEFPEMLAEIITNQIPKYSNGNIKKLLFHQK

Consider `Fc1cccc(Cl)c1CCl`, for which the Potency entry in assay [1], in [2], in assay [3], in assay [6], in assay [9] and in assay [13] was “inactive” in each case. Besides, in assay [14], the Potency entry was “inactive”. Besides, the outcome in assay [4], in assay [5], in assay [7], in [8], in assay [10] and in assay [11] was inactive. In addition, the call in [12] was inactive.

Consider `CC1(C)CC/C(=C/c2ccc(Cl)cc2)C1(O)Cn1cncn1` (centres undefined), for which the Potency result in assay [1], in [2], in assay [3], in [6], in [9] and in assay [16] was “inactive” in each case. Moreover, the Potency result in assay [13] was “inactive”. In addition, the outcome in [4], in assay [5], in [8], in assay [10], in [11] and in [15] was inactive. Besides, the molecule was classed as inactive in [12].

With `Fc1ccc(Oc2ccnc3cc(Cl)cc(Cl)c23)cc1`, the Potency result in [1], in [2], in assay [6], in assay [9], in assay [13] and in [14] was “inactive” in each case. Further, in assay [17], the Potency is 30.6 µM (active). The molecule was called inactive in assay [4], in assay [5], in assay [7], in assay [8], in assay [10] and in assay [11]. The result in assay [15] and in [12] was inactive.

Turning to `CC(C)C1CCC(Cc2ccc(Cl)cc2)C1(O)Cn1cncn1` (centres undefined), the Potency result in assay [1], in assay [6], in assay [9], in [16] and in assay [13] was “inactive” in each case. Also, the Potency is 53.9 µM (active) in [2] and 15.2 µM (active) in [17]. Besides, the molecule was called inactive in assay [4], in assay [5], in assay [7], in assay [8], in assay [10] and in [11]. Further, the outcome in [15] and in assay [12] was inactive.

As for `O=C/C(Cl)=C(/Cl)C(=O)O`, the Potency result in [18], in [2], in assay [6], in assay [9], in assay [16] and in [13] was “inactive” throughout. Further, the Potency was 61.1 µM (active) in assay [3]; 24.3 µM (active) and 38.6 µM (active) in assay [17]. Moreover, the result in [4], in assay [5], in [7], in assay [8], in assay [10] and in [11] was inactive. Besides, the outcome in assay [12] was inactive.

`CC(=O)[O-].[Tl+]`: the Potency in assay [18] was 43.5 µM (active). Further, the outcome in assay [4], in assay [5], in assay [7], in [8], in [10] and in assay [11] was inactive. The outcome in [15] and in assay [12] was inactive. In addition, the Potency result in assay [6], in [9], in assay [16] and in assay [13] was “inactive” throughout.

In the case of `CCCCCCCCCCCCBr`, the Potency result in [1], in assay [2], in assay [6], in assay [9], in assay [13] and in assay [14] was “inactive” each time. Besides, the Potency in assay [17] was 27.3 µM (active). For the same molecule, the result in assay [4], in [5], in assay [7], in assay [8], in [10] and in [11] was inactive. The outcome in assay [15] and in [12] was inactive.

For `Oc1cc(Cl)c(Cl)c(Cl)c1`, the Potency result in assay [1], in [2], in assay [6], in assay [9], in assay [16] and in assay [13] was “inactive” each time. Moreover, in assay [14], the Potency entry is “inactive”. Also, in assay [17], the Potency was 2.31 µM (active). For the same molecule, the molecule was classed as inactive in assay [4], in [5], in [8], in [10], in [11] and in assay [15]. The outcome in assay [12] was inactive.

Turning to `O=c1[nH]c2ccccc2n1CCCN1CCC(n2c(=O)[nH]c3cc(Cl)ccc32)CC1`, the Potency result in [18], in assay [3], in [17], in assay [6], in [9] and in assay [13] was “inactive” each time. For the same molecule, the Potency entry in assay [14] is “inactive”. Besides, the molecule was classed as inactive in [4], in assay [5], in [8], in assay [10], in assay [11] and in assay [15]. Moreover, in assay [12], the call was inactive.

`ClC1=C(Cl)[C@]2(Cl)[C@H]3[C@H]([C@H]4C=C[C@H]3C4)[C@@]1(Cl)C2(Cl)Cl`: the Potency result in assay [1], in assay [2], in assay [6], in assay [9], in assay [16] and in assay [13] was “inactive” each time. Also, the Potency result in assay [14] was “inactive”. Besides, the Potency in assay [17] is 43.3 µM (active). In addition, the result in assay [4], in assay [5], in assay [7], in assay [8], in assay [10] and in assay [11] was inactive. In addition, the molecule was called inactive in [15] and in assay [12].

With `[Cd+2].[Cl-].[Cl-]`, the Potency in assay [2] is 1.95 µM (active) and 1.22 µM (active). Further, the molecule was classed as inactive in assay [4], in [5], in assay [7], in [8], in assay [10] and in assay [11]. In addition, the outcome in assay [15] and in [12] was inactive. The Potency entry in assay [6], in [9], in assay [16] and in assay [13] was “inactive” in each case.

As to `CCCCCCCCCCCCCCCCCCn1cc[n+](C)c1`, the Potency result in assay [1], in [2], in assay [6], in assay [9], in assay [16] and in [13] was “inactive” throughout. Besides, the Potency entry in [14] was “inactive”. In assay [17], the Potency is 9.63 µM (active). Further, the result in assay [4], in [5], in assay [7], in assay [8], in [10] and in assay [11] was inactive. Besides, the call in assay [15] and in assay [12] was inactive.

Consider `CC(=O)[O-].CC(=O)[O-].[Hg+2]`, for which the figures for the Potency in assay [18] and in assay [2] were 1.93 µM (active) and 54.5 µM (active), respectively. The molecule was classed as inactive in assay [4], in assay [5], in assay [7], in assay [8], in [10] and in assay [11]. Besides, the call in assay [15] and in assay [12] was inactive. The Potency entry in assay [6], in assay [9], in [16] and in [13] was “inactive” each time.

As to `O=[N+]([O-])c1cc(C(F)(F)F)c(Cl)c([N+](=O)[O-])c1Cl`, the Potency in assay [18] was 27.3 µM (active); in assay [2] it was 24.3 µM (active); in [3], 15.4 µM (active); in assay [17], 13.7 µM (active). For the same molecule, the result in assay [4], in assay [5], in [7], in [8], in assay [10] and in assay [11] was inactive. The molecule was called inactive in [15] and in assay [12]. Further, the Potency entry in assay [6], in assay [9], in assay [16] and in assay [13] was “inactive” each time.

Regarding `N#CCCC(Br)(C#N)CBr` (centres undefined), the Potency result in assay [18], in [6], in assay [9], in assay [13] and in assay [14] was “inactive” throughout. Further, in assay [17], the Potency is 61.1 µM (active). Moreover, the call in assay [4], in assay [5], in assay [7], in assay [8], in assay [10] and in assay [11] was inactive. In addition, the result in assay [15] and in [12] was inactive.
